Values joined by “and” are separate entries in the source; they are usually repeats but may differ in a detail not shown here. Equal values may be shown once. Inconclusive results are not listed. Active and inactive are the calls of the source. Calls come from the whole dose curve.

The nature of this test: qHTS for Inhibitors of the Functional Ribonucleoprotein Complex (vRNP) of Lassa (LASV) Arenavirus: LASV Confirmatory Screen - GLuc reporter signal. As to conditions: LASV minigenome vRNP, Gaussia luciferase reporter; series mostly up to 53.9 µM. (Quantitative high-throughput screening tests each substance at several concentrations.)
Consider `COc1cccc(-c2ccc(NC(=O)C3=C(C(=O)O)CCC3)c(F)c2)c1`, for which the Potency is 6.85 µM (active). For the compound `CC(=O)[C@H]1CC[C@H]2[C@@H]3CCC4=CC(=O)CC[C@]4(C)[C@H]3CC[C@]12C`, the Potency is 21.7 µM (active). The same measure, in the same setting: under `COCCOC(=O)C1=C(C)NC(C)=C(C(=O)OC/C=C/c2ccccc2)C1c1cccc([N+](=O)[O-])c1` (stereo unspecified) stands 27.3 µM (active). The same measure, in the same setting: then `CC12C(=O)OC(=O)C1(C)C1CCC2O1` (stereo unspecified), with 9.68 µM (active); and `Cc1cccc(-c2[nH]c(C(C)(C)C)nc2-c2ccc3c(c2)OCO3)n1`, with 3.43 µM (active); and `CCC(C)c1nccnc1OC` (stereo unspecified), with “inactive”. For `CCCCC/C(C=O)=C\c1ccccc1`, the Potency result is “inactive”.

`S=C(NCc1ccc2c(c1)OCO2)N1CCN(c2ncnc3c2oc2ccccc23)CC1`: the Potency was 1.77 µM (active). On the same count and under the same terms, under `C=C(C)C1Cc2c(ccc3c2OC2COc4cc(OC)c(OC)cc4C2C3=O)O1` (stereo unspecified) stands 0.0217 µM (active). Consider `CC(C)=CCC/C(C)=C/CC/C(C)=C/CC[C@]1(C)CCc2c(C)c(O)c(C)c(C)c2O1`, for which the activity, negative = inhibition was -9.56% [at 6 µM] (inactive). Consider `Cc1cc(N)c2ccccc2[n+]1CCCCCCCCCC[n+]1c(C)cc(N)c2ccccc21`, for which the Potency was 1.37 µM (active). On the same count and under the same terms, under `COc1ccc(Cc2nccc3cc(OC)c(OC)cc23)cc1OC` stands 3.06 µM (active) and 3.85 µM (active). Still for that read-out and setting: under `C=C(C)[C@H]1Cc2c(ccc3c2O[C@@H]2COc4cc(OC)c(OC)cc4[C@@H]2C3=O)O1` stands 0.0306 µM (active). Same read-out and setting: then `CC1=C(C)C(=O)C(CCCCC#CCCCC#CCO)=C(C)C1=O`, with 24.3 µM (active). Take `Clc1nccc2c1ccc1ccccc12`: the Potency entry is “inactive”. Still for that read-out and setting: then `CCc1cncnc1N1CCN(Cc2nc3ccc(C(F)(F)F)cc3[nH]2)CC1`, with 3.95 µM (active).

For the compound `CCC1OC2(C)C(O)C(/C=C/C=C/C=C/c3oc(=O)cc(OC)c3C)OC1(C)C2OC(C)=O` (stereo unspecified), the Potency was 0.137 µM (active). On the same count and under the same terms, under `CCN(CC)C(=O)N[C@@H]1C=C2c3cccc4[nH]cc(c34)C[C@@H]2N(C)C1` stands “inactive”; under `CCCCCC[C@H]1C(=O)O[C@H](C)[C@H](NC(=O)c2cccc(NC=O)c2O)C(=O)O[C@@H](C)[C@@H]1OC(=O)CC(C)C`, 0.0306 µM (active). On the same count and under the same terms, under `CC1OC(=O)[C@@H](C(C)C)NC(=O)C(C(C)C)OC(=O)[C@H](C(C)C)NC(=O)C(C)OC(=O)[C@@H](C(C)C)NC(=O)C(C(C)C)OC(=O)[C@H](C(C)C)NC(=O)C(C)OC(=O)[C@@H](C(C)C)NC(=O)C(C(C)C)OC(=O)[C@H](C(C)C)NC1=O` (stereo partly specified) stands 0.153 µM (active); under `Nc1ccc([N+](=O)[O-])cc1O`, 0.396 µM (active); under `CC(O)(P(=O)(O)O)P(=O)(O)O`, “inactive”.

As to `Cn1cc(-c2ccncc2)c(-c2ccc(OCc3ccc4ccccc4n3)cc2)n1`, the Potency is 24.3 µM (active). On the same count and under the same terms, under `Fc1ccc(CNc2ncnc3ccc(F)cc23)cc1` stands 6.85 µM (active); under `CC(C)(C)C1CCC(CC2=C(O)c3ccccc3C(=O)C2=O)CC1` (stereo unspecified), 6.85 µM (active); under `CCOC(=O)OCC/C(SC(=O)OCC)=C(\C)N(C=O)Cc1cnc(C)nc1N`, “inactive”.

The record behind these values is PubChem BioAssay AID1347087 (National Center for Advancing Translational Sciences (NCATS), 2019).
